Laboratory results: PubChem BioAssay
Active and inactive are the calls of the source.

How the values were obtained:
[1] = small molecules captured by biotinylated probe aFSTL3 – biochemical, small-molecule microarray, fluorescence 635/667, stem cell growth factor project, primary screen (AID 1064); details: higher = more signal;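 note: measures binding of the biotinylated anti-FSTL3 antibody to printed compounds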
[2] = binders from COS7 lysate, DM2A8 probe, primary screen, torsin A project, cell lysate, small-molecule microarray, fluorescence 635/667 (AID 1065); details: higher = more signal, COS7 lysate expressing mutant human TOR1A
[3] = small molecules captured by biotinylated probe aFGF2 – biochemical, small-molecule microarray, fluorescence 635/667, stem cell growth factor project, primary screen (AID 1067); details: higher = more signal;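 note: measures binding of biotinylated aFGF2 protein to printed compounds on slides; z-score merges feature fluorescence and signal-to-noise across triplicate slides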
[4] = small molecules captured by biotinylated probe aFGF10 – biochemical, small-molecule microarray, fluorescence 635/667, stem cell growth factor project, primary screen (AID 1071); details: higher = more signal;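 note: score merges 667 nm spot intensity and signal to noise from triplicate slides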
[5] = molecular target: Neurogenic locus notch homolog protein 2 (Homo sapiens) (UniProt Q04721); experiment: small molecules binding Notch2 protein – biochemical, small-molecule microarray, 635 nm fluorescence, stem cell growth factors, primary screen (AID 1073); details: higher = more signal
Chain of Neurogenic locus notch homolog protein 2 (Homo sapiens) (Q04721 whole entry, looked up, canonical isoform): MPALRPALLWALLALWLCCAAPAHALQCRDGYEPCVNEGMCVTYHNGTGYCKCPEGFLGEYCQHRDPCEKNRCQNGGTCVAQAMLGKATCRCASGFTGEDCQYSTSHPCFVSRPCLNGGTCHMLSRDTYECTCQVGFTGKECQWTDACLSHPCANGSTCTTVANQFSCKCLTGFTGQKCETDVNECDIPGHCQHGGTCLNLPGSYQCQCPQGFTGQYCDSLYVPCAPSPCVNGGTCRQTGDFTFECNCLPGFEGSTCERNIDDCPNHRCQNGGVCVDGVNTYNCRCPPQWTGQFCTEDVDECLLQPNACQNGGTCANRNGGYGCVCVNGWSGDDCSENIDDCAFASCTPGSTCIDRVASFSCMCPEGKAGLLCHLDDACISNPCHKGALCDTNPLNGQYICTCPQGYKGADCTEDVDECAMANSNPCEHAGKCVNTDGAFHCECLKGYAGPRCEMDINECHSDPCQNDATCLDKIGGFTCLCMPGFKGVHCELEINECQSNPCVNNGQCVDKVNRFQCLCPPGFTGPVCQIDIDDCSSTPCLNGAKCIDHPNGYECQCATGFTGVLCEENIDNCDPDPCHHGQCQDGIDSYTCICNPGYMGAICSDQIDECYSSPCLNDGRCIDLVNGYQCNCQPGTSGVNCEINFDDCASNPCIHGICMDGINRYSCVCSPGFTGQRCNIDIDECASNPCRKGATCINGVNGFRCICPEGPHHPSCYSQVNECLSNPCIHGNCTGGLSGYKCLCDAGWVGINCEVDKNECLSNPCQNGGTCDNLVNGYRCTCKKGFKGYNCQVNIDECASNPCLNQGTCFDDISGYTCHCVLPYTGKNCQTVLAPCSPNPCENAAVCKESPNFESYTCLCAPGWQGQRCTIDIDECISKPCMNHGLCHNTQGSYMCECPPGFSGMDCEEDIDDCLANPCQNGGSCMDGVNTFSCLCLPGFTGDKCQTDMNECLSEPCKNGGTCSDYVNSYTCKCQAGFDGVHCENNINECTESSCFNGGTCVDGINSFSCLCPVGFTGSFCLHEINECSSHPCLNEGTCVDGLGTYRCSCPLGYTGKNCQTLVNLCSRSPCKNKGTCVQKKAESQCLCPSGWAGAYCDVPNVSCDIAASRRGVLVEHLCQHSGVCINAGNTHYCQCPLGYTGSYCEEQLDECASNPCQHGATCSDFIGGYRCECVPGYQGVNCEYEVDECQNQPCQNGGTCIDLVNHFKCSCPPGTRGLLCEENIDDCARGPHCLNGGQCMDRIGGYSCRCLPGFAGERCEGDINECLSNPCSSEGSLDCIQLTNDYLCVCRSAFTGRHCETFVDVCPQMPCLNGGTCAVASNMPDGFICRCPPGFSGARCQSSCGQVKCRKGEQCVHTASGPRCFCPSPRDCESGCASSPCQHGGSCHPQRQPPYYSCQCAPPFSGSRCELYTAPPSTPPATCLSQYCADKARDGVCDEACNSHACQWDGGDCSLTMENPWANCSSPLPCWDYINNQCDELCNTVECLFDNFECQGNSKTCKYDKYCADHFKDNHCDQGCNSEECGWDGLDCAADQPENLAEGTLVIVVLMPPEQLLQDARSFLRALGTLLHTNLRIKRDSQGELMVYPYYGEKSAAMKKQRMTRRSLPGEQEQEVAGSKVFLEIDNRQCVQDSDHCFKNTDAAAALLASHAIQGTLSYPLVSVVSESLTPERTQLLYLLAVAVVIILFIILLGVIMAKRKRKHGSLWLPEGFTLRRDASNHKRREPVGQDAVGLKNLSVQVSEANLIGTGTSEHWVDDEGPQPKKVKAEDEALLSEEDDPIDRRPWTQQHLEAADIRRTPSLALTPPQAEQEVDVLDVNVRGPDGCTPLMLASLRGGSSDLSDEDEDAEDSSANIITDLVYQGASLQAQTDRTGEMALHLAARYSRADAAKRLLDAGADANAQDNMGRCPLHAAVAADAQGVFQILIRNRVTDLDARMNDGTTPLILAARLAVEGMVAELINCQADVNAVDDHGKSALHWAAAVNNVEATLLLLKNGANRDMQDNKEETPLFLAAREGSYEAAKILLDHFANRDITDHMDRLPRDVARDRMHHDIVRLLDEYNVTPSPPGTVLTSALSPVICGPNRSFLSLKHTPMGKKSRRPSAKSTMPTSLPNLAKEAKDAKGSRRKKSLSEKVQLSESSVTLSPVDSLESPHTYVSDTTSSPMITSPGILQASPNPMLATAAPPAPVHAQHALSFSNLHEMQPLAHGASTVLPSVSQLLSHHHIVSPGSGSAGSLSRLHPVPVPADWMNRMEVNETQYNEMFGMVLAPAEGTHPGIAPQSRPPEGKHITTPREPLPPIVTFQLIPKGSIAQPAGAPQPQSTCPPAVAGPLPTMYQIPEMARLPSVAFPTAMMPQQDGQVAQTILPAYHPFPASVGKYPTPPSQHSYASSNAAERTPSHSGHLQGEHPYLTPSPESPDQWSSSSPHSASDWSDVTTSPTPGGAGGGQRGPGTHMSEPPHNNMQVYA

[6] = molecular target: Pro-neuregulin-1, membrane-bound isoform (Homo sapiens) (UniProt Q02297); experiment: small molecules binding neuregulin-1 protein – biochemical, small-molecule microarray, fluorescence 635/667, psychiatric disease protein project, primary screen (AID 1075); details: NRG1 binding, 635 nm fluorescence, higher = more signal;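 note: score combines 667 nm spot fluorescence with signal to noise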
Chain of Pro-neuregulin-1, membrane-bound isoform (Homo sapiens) (Q02297 whole entry, looked up, the tested form may be a part, canonical isoform): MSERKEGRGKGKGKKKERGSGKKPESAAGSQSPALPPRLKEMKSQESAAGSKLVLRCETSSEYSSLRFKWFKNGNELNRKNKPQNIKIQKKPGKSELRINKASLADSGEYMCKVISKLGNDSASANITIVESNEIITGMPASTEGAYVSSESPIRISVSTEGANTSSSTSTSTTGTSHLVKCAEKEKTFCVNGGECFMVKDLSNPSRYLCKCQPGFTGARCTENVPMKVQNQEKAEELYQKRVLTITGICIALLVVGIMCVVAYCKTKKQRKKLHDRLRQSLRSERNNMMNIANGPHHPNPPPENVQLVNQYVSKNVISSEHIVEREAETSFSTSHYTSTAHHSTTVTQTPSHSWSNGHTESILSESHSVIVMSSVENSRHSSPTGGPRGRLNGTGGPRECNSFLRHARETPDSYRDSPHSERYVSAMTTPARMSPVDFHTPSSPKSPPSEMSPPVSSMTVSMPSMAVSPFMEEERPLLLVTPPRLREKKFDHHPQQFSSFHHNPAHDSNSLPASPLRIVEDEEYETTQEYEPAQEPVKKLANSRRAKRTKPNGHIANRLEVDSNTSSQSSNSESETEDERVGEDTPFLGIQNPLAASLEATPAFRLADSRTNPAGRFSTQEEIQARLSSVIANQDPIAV

[7] = test system: Neuregulin-1 EGF-like domain; experiment: small molecules binding NRG1 EGF domain – biochemical, small-molecule microarray, 635 nm fluorescence, primary screen (AID 1081); details: higher = more signal;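 note: binding of the protein to compounds printed on small-molecule microarray slides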
[8] = FRG1 expression reporter modulators in myotubes – cell-based, C2C12 myotubes, firefly/Renilla luciferase, luminescence, FRG1 inhibition for FSHD, primary screen (AID 1084); details: FRG1 promoter luciferase, higher = more signal, called active from +8 up or from −8 down
[9] = small molecules captured by biotinylated probe aFST – biochemical, small-molecule microarray, fluorescence 635/667, stem cell growth factor project, primary screen (AID 1086); details: higher = more signal;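 note: score merges 667 nm fluorescence with signal-to-noise of each printed compound spot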
[10] = binders of probe aHhip on microarray, primary screen, stem cell growth factor project, biochemical, small-molecule microarray, fluorescence 635/667 (AID 1087); details: higher = more signal;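 note: score merges spot fluorescence at 667nm with spot signal to noise ratio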
[11] = test system: PRMT1 (protein arginine N-methyltransferase 1); experiment: small molecules binding arginine methyltransferase PRMT1 – biochemical, small-molecule microarray, 635 nm fluorescence, primary screen (AID 1088); details: higher = more signal;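 note: binding of Prmt1 protein to compounds spotted on small-molecule microarray slides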
[12] = growth effects on S. cerevisiae YJM789 – YJM789 clinical isolate, OD600, 24 h, basal, primary screen (AID 1089); details: higher = more signal, called active from +8 up or from −8 down;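 note: growth of clinical yeast isolate S. cerevisiae YJM 789 seeded 1000 cells per well; test concentration not given here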
[13] = S. pombe growth modifiers, basal conditions – strain 972, OD600, 24 h, no modulator, primary screen (AID 1090);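 note: basal condition with compound alone and no growth modifier present; test concentration not given here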; details: S. pombe 972 growth, higher = more signal, called active from +8 up or from −8 down
[14] = budding yeast growth modifiers under rapamycin – strain BY4716, OD600, 96 h, primary screen (AID 1091); note: test concentration not given here; details: S. cerevisiae BY4716 + rapamycin, higher = more signal, called active from +8 up or from −8 down
[15] = molecular target: Torsin-1A-interacting protein 2 (Homo sapiens) (UniProt Q8NFQ8); experiment: small molecules binding lysate-expressed LULL1 – cell lysate, human LULL1 lysate, 635/667 nm fluorescence, primary screen (AID 1092); details: small-molecule microarray, hLULL1 lysate binding, 635 nm fluorescence; higher = more signal;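 note: probe is lysate of COS7 cells overexpressing human LULL1; score merges per-feature 667 nm fluorescence with signal-to-noise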
Chain of Torsin-1A-interacting protein 2 (Homo sapiens) (Q8NFQ8 whole entry, looked up): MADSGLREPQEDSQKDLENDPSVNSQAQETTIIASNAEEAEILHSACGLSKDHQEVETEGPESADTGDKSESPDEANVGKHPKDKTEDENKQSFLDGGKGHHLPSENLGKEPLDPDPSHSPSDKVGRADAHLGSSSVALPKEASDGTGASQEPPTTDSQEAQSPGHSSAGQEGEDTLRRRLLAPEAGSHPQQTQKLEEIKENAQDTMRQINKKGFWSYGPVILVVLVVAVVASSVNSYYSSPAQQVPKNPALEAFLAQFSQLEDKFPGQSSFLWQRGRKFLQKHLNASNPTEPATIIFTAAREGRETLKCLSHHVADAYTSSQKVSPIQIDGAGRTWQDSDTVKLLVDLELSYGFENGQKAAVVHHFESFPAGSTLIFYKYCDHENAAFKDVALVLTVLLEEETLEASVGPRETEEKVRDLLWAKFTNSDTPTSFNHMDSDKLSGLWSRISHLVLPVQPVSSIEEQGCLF

[16] = optical density change of DRC41 E. coli – strain DRC41, OD650, 24 h, E. coli filamentation project, primary screen (AID 1093);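 note: MC1000 strain lacking acrAB efflux and sulA so SOS filamentation is blocked; test concentration not given here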; details: E. coli DRC41 growth, higher = more signal, called active from +8 up or from −8 down
[17] = probe aLefty2 binding to arrayed compounds – biochemical, biotinylated probe, 635/667 nm fluorescence, primary screen (AID 1094); details: small-molecule microarray, higher = more signal;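 note: score merges spot fluorescence near 667 nm with spot signal-to-noise ratio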
[18] = test system: Noggin (protein binding on small-molecule microarray); experiment: small molecules binding Noggin protein – biochemical, 635/667 nm fluorescence, primary screen (AID 1095); details: 635 nm fluorescence, higher = more signal;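 note: score merges 667 nm feature fluorescence with signal to noise over triplicate slides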
[19] = molecular target: Neurogenic locus notch homolog protein 3 (Homo sapiens) (UniProt Q9UM47); experiment: small molecules binding NOTCH3 protein – biochemical, 635/667 nm fluorescence, primary screen (AID 1096); details: small-molecule microarray, 635 nm fluorescence, higher = more signal
[20] = probe aEGFR binding to arrayed compounds – biochemical, biotinylated probe, 635/667 nm fluorescence, primary screen (AID 1097); details: small-molecule microarray, higher = more signal;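 note: probe is a biotinylated anti-EGFR antibody binding compounds printed on slides; score combines fluorescence near 667 nm and signal to noise of each spot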

| Compound | composite z-score [1] | composite z-score [2] | composite z-score [3] | composite z-score [4] | composite z-score [5] | composite z-score [6] | composite z-score [7] | z-score [8] | composite z-score [9] | composite z-score [10] | composite z-score [11] | z-score [12] | z-score [13] | z-score [14] | composite z-score [15] | z-score [16] | composite z-score [17] | composite z-score [18] | composite z-score [19] | composite z-score [20] |
| --- | --- | --- | --- | --- | --- | --- | --- | --- | --- | --- | --- | --- | --- | --- | --- | --- | --- | --- | --- | --- |
| CC(C)N1CC=CC23O[C@@H]4/C=C\CCCOC(=O)C4[C@H]2C(=O)N(CCCO)[C@@H]3C1=O (stereo not given in full) | 0.495 | 2.3 | -0.01 | 0.215 | -0.615 | 0.0034 | 1.14 | 1 (inactive) | -0.623 | -0.374 | -0.78 | 0.759 (inactive) | -0.76 (inactive) | 0.752 (inactive) | 2.15 | 1.77 (inactive) | -0.221 | -1.17 | 0.0751 | -0.285 |
| CC(=O)NCCCC[C@@H]1NC(=O)[C@@H]2C[C@H](C(=O)O)[C@H](c3cccc(OCCO)c3)N2C1=O | -0.16 | 0.619 | -0.112 | 0.321 | 0.124 | 0.0677 | 1.31 | 0.356 (inactive) | 0.199 | -0.153 | 1.55 | 1.18 (inactive) | -0.201 (inactive) | 1.46 (inactive) | 0.654 | 0.809 (inactive) | -0.0846 | 1.6 | 0.58 | 0.0437 |
| CC(C)(C)OC(=O)CC[C@@]1(C(=O)N2CCOCC2)N=C(c2ccc(OCCCO)cc2)O[C@@H]1c1ccccc1 | 1.19 | 0.426 | 0.088 | 0.435 | 1.07 | 2.16 | 1.36 | -1.79 (inactive) | 0.517 | 0.28 | 1.58 | 0.153 (inactive) | -0.0631 (inactive) | 0.248 (inactive) | 3.95 | 1.32 (inactive) | 0.32 | 0.743 | 0.274 | 0.233 |
| C=CCNC(=O)[C@@H]1[C@H]2C(=O)O[C@H](c3ccccc3)[C@H](c3ccccc3)N2[C@H](c2ccc(O)cc2)[C@@]12C(=O)Nc1ccc(C#Cc3ccc(OC)cc3)cc12 | -0.112 | 0.712 | 0.0356 | 0.69 | 1.46 | 0.489 | 1.16 | 0.606 (inactive) | 0.496 | -0.0672 | 1.54 | -0.147 (inactive) | -1.67 (inactive) | 2.97 (inactive) | 1.96 | 2.8 (inactive) | 0.0005 | 0.436 | 1.14 | -0.0019 |
| CCOC(=O)C[C@H]1[C@H](OC(=O)c2ccc(-c3ccccc3)cc2)[C@@H](NC(=O)C2CCCCC2)c2cc(OCCCO)ccc2N1C(=O)c1ccc2ccccc2n1 | 0.0371 | 0.3 | -0.0788 | 0.361 | 0.689 | 0.738 | 0.741 | -0.429 (inactive) | 0.483 | -0.226 | 1.12 | -0.778 (inactive) | -1.55 (inactive) | -0.327 (inactive) | 1.72 | 2.33 (inactive) | 0.0366 | 0.0692 | 1.1 | -0.0631 |
| COc1ccc([Si](C)(C)[C@H]2[C@H](CC(=O)N(CCO)Cc3ccccc3)O[C@@]3(C(=O)N(Cc4ccc(N5CCOC5=O)cc4)c4ccccc43)[C@@H]2C)cc1 | 0.0147 | 0.285 | -0.105 | 0.202 | 0.135 | 0.869 | 1.01 | -2.95 (inactive) | -0.158 | -0.0618 | 0.92 | 0.473 (inactive) | 0.273 (inactive) | 3.26 (inactive) | 1.98 | 1.46 (inactive) | -0.0595 | 0.821 | 0.361 | -0.146 |
| C=CCNC(=O)[C@@H]1[C@H]2C(=O)O[C@H](c3ccccc3)[C@H](c3ccccc3)N2[C@H](c2ccc(O)cc2)[C@@]12C(=O)Nc1ccccc12 | -0.156 | 0.654 | -0.0521 | 0.0546 | -0.554 | 1.31 | 0.574 | 0.674 (inactive) | -0.0542 | -0.251 | 1.45 | 0.455 (inactive) | -1.32 (inactive) | 1.89 (inactive) | 2.8 | 2.14 (inactive) | -0.189 | 0.855 | 0.31 | -0.129 |
| CO[C@H]1O[C@H](CO)[C@@H](OC(=O)Nc2ccccc2)[C@H](OC(=O)Nc2ccccc2-c2ccccc2)[C@@H]1OC(=O)Nc1ccccc1-c1ccccc1 | -0.711 | 0.606 | -0.0141 | 0.901 | 1.49 | 1.7 | 1.31 | -0.979 (inactive) | 0.325 | -0.0346 | 1.53 | 1.17 (inactive) | -0.271 (inactive) | -0.471 (inactive) | 3.13 | 1.36 (inactive) | 0.0623 | 0.926 | 1.06 | 0.423 |
| COc1ccc(C#Cc2ccc3c(c2)[C@]2(C(=O)N3)[C@H](c3ccc(O)cc3)N3[C@H](c4ccccc4)[C@H](c4ccccc4)OC(=O)[C@H]3[C@@H]2C(N)=O)cc1 | 0.573 | 0.395 | 0.0519 | 0.889 | -0.695 | 1.68 | 0.785 | 0.532 (inactive) | -0.235 | -0.24 | 0.632 | 1.46 (inactive) | -1.02 (inactive) | 2.73 (inactive) | 2.14 | 1.68 (inactive) | -0.2 | -0.877 | -0.854 | -0.401 |
| C=CCN1C(=O)[C@@]2(O[C@@H](CCn3cc(CCO)nn3)[C@H]([Si](C)(C)c3ccc(OC)cc3)[C@H]2C)c2cc(N3C(=O)c4cccc5cccc3c45)ccc21 | -0.323 | 0.749 | -0.0839 | 0.569 | 0.705 | 1.11 | 0.813 | -2.79 (inactive) | 0.42 | 0.142 | 0.949 | -0.309 (inactive) | 0.593 (inactive) | 13.5 (active) | 0.875 | 2.4 (inactive) | -0.0592 | 0.412 | 1.07 | -0.0332 |
